Drawing on the supplement of paper PMC6555819, this text covers PBM binding z-score for 40 sequences.

The first test deals with PPARg DBDmut IVT, anti-PPARg (DBD mutation: PPARg1 K132A/R137A, NR concentration 270 nM). Description: PBM binding z-score (relative to random genomic background probes); higher = stronger binding; sequences stand for … in GC…GCGATTGACAGCGTAGAATGAAGG
An outline of the steps:
(§1)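 Ligand-free nuclear receptor dimers were applied to custom Agilent 4×180K protein-binding microarrays whose double-stranded probes carried direct-repeat seeds, single-nucleotide variants, half-site ablations and random human genomic background sequences in 34-nt variable regions. Incubation lasted 1 h. Binding z-scores were computed against the random background probes from regression-normalized fluorescence.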
Sequence TGAATGAGGTTACAAGATCAGGGAACGTTGCAAA yielded a PBM binding z-score of 1.

With CCTCGGAGGACAGAAGGACAGAGCTGTCCGCTTT, the PBM binding z-score is -1.82.

Take ATCCAAAGGTCGTGAGGTGAGTATACAGAAAGGC: the PBM binding z-score came to 0.827.

In the case of CCTTACGGGTGACGAGGTTATAGCACGACGAGCG, the PBM binding z-score was -0.275.

Sequence CCGACTGGGGCAAGGTTACGATAACGCACAGCCA registered a PBM binding z-score of -0.572.

The sequence TATACAGGGTGAAAGGCCAGAGTACGAATGTCGA yielded a PBM binding z-score of 0.732.

For the sequence CAAACTAGATCAAAGGTCAAAGTCGAGCCAACCA, the PBM binding z-score amounted to 1.55.

In turn, TCTTGTAGATCAACCAGGTTAAGAAAGCCTGAGT returned a PBM binding z-score of 0.818.

The sequence TTAATGAGGTTAAAGATCAGGGAACGTGGCGTCG registered a PBM binding z-score of 1.16.

ACTCGGCGGACAAAGGTCAGAGCTACGCCAGTGA yielded a PBM binding z-score of -0.434.

Consider TCTATGAGTTGATTAGGGCAACCGAAACAGCGGA, for which the PBM binding z-score was -0.582.

ATCTCTAGGTAACGAAGTTCAGTGAATGCCGAAC gave a PBM binding z-score of 0.901.

Sequence CTCGAAAGGTCGGTTGAGTTGAGTATACGGATAA yielded a PBM binding z-score of 0.673.

ACTATTAGTTGATTTAGGGCAACCGATACGACGC registered a PBM binding z-score of 1.32.

Sequence AGAATGAGGTTATTGAGATCAGGGAATTGCGGTC had a PBM binding z-score of 0.563.

ATCTCTAGGTAAGACTCAGTTCAGTGAAGAACGC: the PBM binding z-score amounted to 1.16.

CCTATTAGTTGACCATACGGGCAACCGAAGCTCG registered a PBM binding z-score of 0.71.

As to TTACCAAGGTGAAAGGTCCTTGATGCACGCCTTG, the PBM binding z-score stood at 0.133.

Turning to CCTAGTTGGTCCAGGTCACACACGCTATAGGTAC, the PBM binding z-score was 0.266.

CCTCGGAGGACAGGAGGTCAGAGCTGTCCGCTTT: the PBM binding z-score is -2.09.

The sequence GTACCAAGGTGAATAGATCGTTGATGAGTAGGCG registered a PBM binding z-score of 0.448.

Regarding CCTACTGGGCCACGAAAGGTCGTTGATTCAGTGA, the PBM binding z-score was -0.744.

Turning to CAAACTGGGTCACCGGAAGGTCAAAGTCCGCATG, the PBM binding z-score was 0.892.

TCTCGGAGGACACGCAGGTCAGAGCTTTCCAGAG came in with a PBM binding z-score of -1.54.

For the sequence CCGAGTAGGTTATCGGGCATTCAGGCAACGGTGA, the PBM binding z-score was -1.21.

Sequence TCTTGTAGGTCAACAGGAGGTTAAGAAAGATCGA showed a PBM binding z-score of 3.87.

TGAATTAGGTTAAAGATCAGGGAACGTGGCGTCG came in with a PBM binding z-score of 1.43.

In the case of ATTCAAAGTTCATCTAGGTAACGTAAGATATGCT, the PBM binding z-score amounted to 1.91.

Sequence TAGCCTAGGTGATGCGGGCCAGTATAGTGTCGGC gave a PBM binding z-score of -0.995.

TAGCCTAGGTCCTGGGCCAGTATACCACGCGAAC: the PBM binding z-score was -1.32.

Take CCTATTAGTTGACCATAAGGGCAAGCGAAGCTCG: the PBM binding z-score worked out at 0.32.

GGAACGCGGGCAAGTTGATAGCAGAGTTTGATGG registered a PBM binding z-score of -1.56.

TCATATAGGTAATACAGGTGAATGTCGGCATCTA: the PBM binding z-score came to 1.28.

On to ATCGAAAGGTCGACGAGGTGAGTTTACACCGTTT, for which the PBM binding z-score was found to be 0.288.

On to ATATGTAGGTTATCGGGTCATTCAGTTTGCGCAT, for which the PBM binding z-score was determined as 2.54.

Sequence ACAGACAGGTGAGTGAAGGTAACGCAGCTGGACG yielded a PBM binding z-score of -0.822.

CGTCCAAGGTCAGCAGATCAGTGAAAGCGACGTG yielded a PBM binding z-score of -0.498.

AGAATGAGGTTACCAAAGATCCGGGAAACGCTTG had a PBM binding z-score of 0.35.

The sequence AGAACGAGGGCAATGAGTTGCTAGCACGGGTGGC showed a PBM binding z-score of -0.0393.

As to CAAACTAGGTCAAAGGTAAAAGTCGAGCCAACCA, the PBM binding z-score was determined as 1.05.

In another test the test system is PPARg homodimer (NR concentration 180 nM). The test is described as above. The procedure, abridged:
as §1
In turn, TGAATGAGGTTACAAGATCAGGGAACGTTGCAAA displayed a PBM binding z-score of 0.112.

CCTCGGAGGACAGAAGGACAGAGCTGTCCGCTTT: the PBM binding z-score is -0.605.

Sequence ATCCAAAGGTCGTGAGGTGAGTATACAGAAAGGC had a PBM binding z-score of 1.97.

The sequence CCTTACGGGTGACGAGGTTATAGCACGACGAGCG yielded a PBM binding z-score of 1.21.

Sequence CCGACTGGGGCAAGGTTACGATAACGCACAGCCA showed a PBM binding z-score of 0.143.

TATACAGGGTGAAAGGCCAGAGTACGAATGTCGA had a PBM binding z-score of 1.24.

Regarding CAAACTAGATCAAAGGTCAAAGTCGAGCCAACCA, the PBM binding z-score stood at 4.96.

The sequence TCTTGTAGATCAACCAGGTTAAGAAAGCCTGAGT gave a PBM binding z-score of -0.217.

With TTAATGAGGTTAAAGATCAGGGAACGTGGCGTCG, the PBM binding z-score was found to be 1.89.

As to ACTCGGCGGACAAAGGTCAGAGCTACGCCAGTGA, the PBM binding z-score was determined as 1.79.

Sequence TCTATGAGTTGATTAGGGCAACCGAAACAGCGGA showed a PBM binding z-score of -0.0125.

ATCTCTAGGTAACGAAGTTCAGTGAATGCCGAAC gave a PBM binding z-score of 0.161.

Turning to CTCGAAAGGTCGGTTGAGTTGAGTATACGGATAA, the PBM binding z-score was 1.04.

In turn, ACTATTAGTTGATTTAGGGCAACCGATACGACGC registered a PBM binding z-score of 1.41.

Turning to AGAATGAGGTTATTGAGATCAGGGAATTGCGGTC, the PBM binding z-score was found to be 0.709.

Sequence ATCTCTAGGTAAGACTCAGTTCAGTGAAGAACGC had a PBM binding z-score of 1.11.

Take CCTATTAGTTGACCATACGGGCAACCGAAGCTCG: the PBM binding z-score stood at 1.39.

The sequence TTACCAAGGTGAAAGGTCCTTGATGCACGCCTTG showed a PBM binding z-score of 0.166.

For CCTAGTTGGTCCAGGTCACACACGCTATAGGTAC, the PBM binding z-score was 2.22.

Consider CCTCGGAGGACAGGAGGTCAGAGCTGTCCGCTTT, for which the PBM binding z-score amounted to 1.28.

In the case of GTACCAAGGTGAATAGATCGTTGATGAGTAGGCG, the PBM binding z-score stood at 0.785.

CCTACTGGGCCACGAAAGGTCGTTGATTCAGTGA showed a PBM binding z-score of 1.16.

The sequence CAAACTGGGTCACCGGAAGGTCAAAGTCCGCATG came in with a PBM binding z-score of 6.19.

Take TCTCGGAGGACACGCAGGTCAGAGCTTTCCAGAG: the PBM binding z-score worked out at 0.365.

On to CCGAGTAGGTTATCGGGCATTCAGGCAACGGTGA, for which the PBM binding z-score stood at 0.257.

With TCTTGTAGGTCAACAGGAGGTTAAGAAAGATCGA, the PBM binding z-score is 2.63.

For the sequence TGAATTAGGTTAAAGATCAGGGAACGTGGCGTCG, the PBM binding z-score is 1.58.

ATTCAAAGTTCATCTAGGTAACGTAAGATATGCT came in with a PBM binding z-score of 2.88.

With TAGCCTAGGTGATGCGGGCCAGTATAGTGTCGGC, the PBM binding z-score is -1.

TAGCCTAGGTCCTGGGCCAGTATACCACGCGAAC returned a PBM binding z-score of -1.29.

The sequence CCTATTAGTTGACCATAAGGGCAAGCGAAGCTCG yielded a PBM binding z-score of 1.47.

The sequence GGAACGCGGGCAAGTTGATAGCAGAGTTTGATGG returned a PBM binding z-score of -0.831.

As to TCATATAGGTAATACAGGTGAATGTCGGCATCTA, the PBM binding z-score is 1.27.

For ATCGAAAGGTCGACGAGGTGAGTTTACACCGTTT, the PBM binding z-score is 1.24.

ATATGTAGGTTATCGGGTCATTCAGTTTGCGCAT: the PBM binding z-score came to 2.67.

In turn, ACAGACAGGTGAGTGAAGGTAACGCAGCTGGACG registered a PBM binding z-score of -0.463.

In the case of CGTCCAAGGTCAGCAGATCAGTGAAAGCGACGTG, the PBM binding z-score was found to be 2.2.

AGAATGAGGTTACCAAAGATCCGGGAAACGCTTG returned a PBM binding z-score of 0.752.

Sequence AGAACGAGGGCAATGAGTTGCTAGCACGGGTGGC displayed a PBM binding z-score of -0.0603.

In the case of CAAACTAGGTCAAAGGTAAAAGTCGAGCCAACCA, the PBM binding z-score came out at 2.75.
